Results taken from the supplement of paper PMC9262897, “Low-cost anti-mycobacterial drug discovery using engineered E. coli” (Nature Communications, 2022).
Structures can show the parent of a compound that is named as a salt. ± gives the standard deviation of the averaged measurements.

Experiments:
Assay in all cases: growth (OD600 after 10 h); higher = more growth (less inhibition)
[1] = tested on: E. coli TESEC Alr+ wild-type control; conditions: compound 0.1 mM; raw OD600 reference: median of DMSO wells 0.241, cell-free background 0.041
Experimental: (§1)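 TESEC Mtb Alr E. coli, or the Alr+ wild-type control, in 384-well plates with Prestwick library compounds at 0.1 mM and 1% DMSO, across arabinose induction levels of 1E3 to 1E7 nM. Growth is read as OD600 after 10 h at 37 °C in triplicate biological replicates.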

E. coli TESEC Mtb Alr [2] = conditions: compound 0.1 mM
Experimental: as §1

E. coli TESEC Mtb Asd = conditions: compound 0.1 mM
Experimental: (§2)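 TESEC E. coli strains in which the native enzyme is deleted and replaced by arabinose-inducible Mtb Asd, DapB, CysH or TrpD, each grown in its selective medium. Strains were screened against the Prestwick library at 0.1 mM and 1% DMSO in 384-well format at low and high arabinose induction. Growth is read as OD600 after 10 h in triplicate.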

E. coli TESEC Mtb DapB = conditions: compound 0.1 mM
Experimental: as §2

[3] = tested on: E. coli TESEC Alr+ wild-type control; conditions: compound 0.1 mM; raw OD600 reference: median of DMSO wells 0.49, cell-free background 0.052
Experimental: (§3)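 TESEC Mtb Alr E. coli (ΔaraC ΔtolC ΔentC Δalr ΔdadX, arabinose-inducible Mtb Alr) or the Alr+ wild-type control strain, grown in defined M9-fructose medium without D-alanine in 96-well plates with Prestwick library compounds at 0.1 mM and 1% DMSO. Low Alr induction is 0.1 µM arabinose and high induction is 10 mM arabinose.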

E. coli TESEC Mtb Alr [4] = conditions: compound 0.1 mM; remark: listed apart in the source
Experimental: as §3

[5] = arabinose 1000 nM, raw OD600 reference: median of DMSO wells 0.294, cell-free background 0.041
[6] = arabinose 10000 nM, raw OD600 reference: median of DMSO wells 0.264, cell-free background 0.041
[7] = arabinose 100000 nM, raw OD600 reference: median of DMSO wells 0.201, cell-free background 0.041
[8] = arabinose 1000000 nM, raw OD600 reference: median of DMSO wells 0.193, cell-free background 0.041
[9] = arabinose 10000000 nM, raw OD600 reference: median of DMSO wells 0.146, cell-free background 0.041
[10] = arabinose induction (level): High, raw OD600 reference: median of DMSO wells 0.331, cell-free background 0.041
[11] = arabinose induction (level): Low, raw OD600 reference: median of DMSO wells 0.417, cell-free background 0.041
[12] = arabinose induction (level): High, raw OD600 reference: median of DMSO wells […], cell-free background 0.041
[13] = arabinose induction (level): Low, raw OD600 reference: median of DMSO wells 0.227, cell-free background 0.041
[14] = arabinose 100 nM, raw OD600 reference: median of DMSO wells 0.413, cell-free background 0.052
[15] = arabinose 10000000 nM, raw OD600 reference: median of DMSO wells […], cell-free background 0.052

| Structure (SMILES) | growth [1] | growth (E. coli TESEC Mtb Alr [2]; [5]) | growth (E. coli TESEC Mtb Alr [2]; [6]) | growth (E. coli TESEC Mtb Alr [2]; [7]) | growth (E. coli TESEC Mtb Alr [2]; [8]) | growth (E. coli TESEC Mtb Alr [2]; [9]) | growth (E. coli TESEC Mtb Asd; [10]) | growth (E. coli TESEC Mtb Asd; [11]) | growth (E. coli TESEC Mtb DapB; [12]) | growth (E. coli TESEC Mtb DapB; [13]) | growth [3] | growth (E. coli TESEC Mtb Alr [4]; [14]) | growth (E. coli TESEC Mtb Alr [4]; [15]) |
| --- | --- | --- | --- | --- | --- | --- | --- | --- | --- | --- | --- | --- | --- |
| CCOCCn1c(N2CCCN(C)CC2)nc2ccccc21 [Emedastine] | 0.223 ± 0.007 | 0.288 ± 0.0092 | 0.25 ± 0.0071 | 0.211 ± 0.052 | 0.164 ± 0.0048 | 0.135 ± 0.004 | 0.291 ± 0.075 | 0.328 ± 0.058 | 0.205 ± 0.018 | 0.211 ± 0.019 | 0.514 ± 0.081 | 0.415 ± 0.012 | 0.337 ± 0.013 |
| CCCCOC(=O)c1ccc(N)cc1 [Butamben] | 0.194 ± 0.0098 | 0.23 ± 0.018 | 0.277 ± 0.0069 | 0.186 ± 0.011 | 0.233 ± 0.0061 | 0.16 ± 0.0031 | 0.566 ± 0.058 | 0.304 ± 0.11 | 0.23 ± 0.086 | 0.218 ± 0.07 | 0.452 ± 0.0073 | 0.36 ± 0.026 | 0.344 ± 0.018 |
| COc1ccc(C(=O)c2ccccc2O)c(O)c1 [Dioxybenzone] | 0.125 ± 0.0069 | 0.116 ± 0.0049 | 0.124 ± 0.0053 | 0.107 ± 0.005 | 0.085 ± 0.0034 | 0.107 ± 0.0014 | 0.261 ± 0.022 | 0.197 ± 0.0098 | 0.183 ± 0.014 | 0.23 ± 0.016 | 0.355 ± 0.014 | 0.352 ± 0.05 | 0.152 ± 0.014 |
| CN(C(=O)CN(CCO)CC(=O)N(C)C(C)(C)Cc1ccccc1)C(C)(C)Cc1ccccc1 [Oxethazaine] | 0.0424 ± 0.0038 | 0.0404 ± 0.001 | 0.03963 ± 0.00015 | 0.0411 ± 0.00087 | 0.03937 ± 0.00015 | 0.0411 ± 0.0013 | 0.179 ± 0.014 | 0.25 ± 0.037 | 0.187 ± 0.031 | 0.202 ± 0.05 | 0.0484 ± 0.00076 | 0.165 ± 0.2 | 0.0514 ± 0.00058 |
| CO[C@H]1/C=C/O[C@@]2(C)Oc3c(C)c(O)c4c(O)c(c(/C=N/N5CCN(C6CCCC6)CC5)c(O)c4c3C2=O)NC(=O)/C(C)=C\C=C\[C@H](C)[C@H](O)[C@@H](C)[C@@H](O)[C@@H](C)[C@H](OC(C)=O)[C@@H]1C [Rifapentine] | 0.0433 ± 0.00049 | 0.0468 ± 0.0029 | 0.04193 ± 0.00032 | 0.042 ± 0.00082 | 0.0431 ± 0.0013 | 0.04243 ± 0.00025 | 0.0584 ± 0.0025 | 0.0547 ± 0.0039 | 0.102 ± 0.087 | 0.0512 ± 0.00082 | 0.05153 ± 0.00031 | 0.0847 ± 0.014 | 0.0548 ± 0.0062 |
| CC(=O)[C@H]1CC[C@H]2[C@@H]3CC=C4C[C@@H](O)CC[C@]4(C)[C@H]3CC[C@]12C [Pregnenolone] | 0.166 ± 0.0078 | 0.235 ± 0.015 | 0.239 ± 0.016 | 0.173 ± 0.029 | 0.136 ± 0.0035 | 0.159 ± 0.0019 | 0.168 ± 0.026 | 0.343 ± 0.034 | 0.191 ± 0.0035 | 0.184 ± 0.009 | 0.458 ± 0.0056 | 0.398 ± 0.0084 | 0.2327 ± 0.0018 |
| Cc1cnc(C(=O)NCCc2ccc(S(=O)(=O)NC(=O)NC3CCCCC3)cc2)cn1 [Glipizide] | 0.252 ± 0.0045 | 0.289 ± 0.0034 | 0.263 ± 0.0066 | 0.193 ± 0.019 | 0.183 ± 0.0084 | 0.141 ± 0.0039 | 0.341 ± 0.084 | 0.406 ± 0.029 | 0.199 ± 0.032 | 0.256 ± 0.042 | 0.506 ± 0.049 | 0.419 ± 0.0083 | 0.222 ± 0.025 |
| Cc1cc(C(=O)NNCc2ccccc2)no1 [Isocarboxazid] | 0.253 ± 0.0036 | 0.319 ± 0.014 | 0.28 ± 0.0081 | 0.234 ± 0.0096 | 0.198 ± 0.0079 | 0.158 ± 0.0025 | 0.492 ± 0.0092 | 0.441 ± 0.039 | 0.211 ± 0.023 | 0.239 ± 0.035 | 0.463 ± 0.036 | 0.402 ± 0.014 | 0.362 ± 0.013 |
| Nc1nc(=O)c2c([nH]1)NC[C@@H](CNc1ccc(C(=O)N[C@@H](CCC(=O)O)C(=O)O)cc1)N2C=O [Folinic acid calcium salt] | 0.255 ± 0.0064 | 0.289 ± 0.0096 | 0.274 ± 0.0059 | 0.204 ± 0.033 | 0.211 ± 0.016 | 0.1379 ± 0.0013 | 0.307 ± 0.0086 | 0.391 ± 0.08 | 0.203 ± 0.012 | 0.218 ± 0.014 | 0.567 ± 0.12 | 0.397 ± 0.008 | 0.375 ± 0.019 |
| Oc1c(I)cc(Cl)c2cccnc12 [Clioquinol] | 0.0473 ± 0.0055 | 0.0429 ± 0.0016 | 0.0409 ± 0.00085 | 0.0461 ± 0.0025 | 0.0417 ± 0.00053 | 0.0513 ± 0.0023 | 0.0601 ± 0.0098 | 0.0661 ± 0.016 | 0.0573 ± 0.0004 | 0.0551 ± 0.0021 | 0.0685 ± 0.0091 | 0.0741 ± 0.02 | 0.0669 ± 0.011 |
| CCOC(=O)NNc1nncc2ccccc12 [Todralazine hydrochloride] | 0.252 ± 0.0065 | 0.3001 ± 0.00089 | 0.252 ± 0.0082 | 0.246 ± 0.03 | 0.181 ± 0.0025 | 0.16 ± 0.005 | 0.361 ± 0.1 | 0.346 ± 0.078 | 0.206 ± 0.011 | 0.275 ± 0.03 | 0.452 ± 0.021 | 0.406 ± 0.0052 | 0.271 ± 0.17 |
| CC(C)(CO)C(O)C(=O)NCCCO (stereo not drawn) [Panthenol (D)] | 0.261 ± 0.0085 | 0.296 ± 0.01 | 0.261 ± 0.0092 | 0.216 ± 0.053 | 0.192 ± 0.0077 | 0.147 ± 0.0069 | 0.357 ± 0.034 | 0.409 ± 0.043 | 0.185 ± 0.0037 | 0.219 ± 0.024 | 0.5 ± 0.047 | 0.406 ± 0.011 | 0.287 ± 0.13 |
| C[C@](N)(Cc1ccc(O)c(O)c1)C(=O)O [Methyldopa (L,-)] | 0.241 ± 0.011 | 0.298 ± 0.0073 | 0.27 ± 0.0043 | 0.24 ± 0.021 | 0.188 ± 0.017 | 0.146 ± 0.0063 | 0.356 ± 0.044 | 0.458 ± 0.041 | 0.187 ± 0.0082 | 0.226 ± 0.022 | 0.508 ± 0.05 | 0.411 ± 0.015 | 0.345 ± 0.026 |
| Cc1cc(C(C)(C)C)cc(C)c1CC1=NCCN1 [Xylometazoline hydrochloride] | 0.226 ± 0.0033 | 0.285 ± 0.0055 | 0.261 ± 0.01 | 0.221 ± 0.011 | 0.164 ± 0.0057 | 0.161 ± 0.0028 | 0.272 ± 0.041 | 0.393 ± 0.066 | 0.173 ± 0.011 | 0.252 ± 0.059 | 0.4501 ± 0.0037 | 0.413 ± 0.015 | 0.331 ± 0.011 |
| Cc1ccc(O)c([C@H](CCN(C(C)C)C(C)C)c2ccccc2)c1 [Tolterodine tartrate] | 0.163 ± 0.0078 | 0.245 ± 0.0098 | 0.283 ± 0.0087 | 0.201 ± 0.0068 | 0.148 ± 0.0076 | 0.191 ± 0.0035 | 0.245 ± 0.032 | 0.38 ± 0.025 | 0.198 ± 0.018 | 0.238 ± 0.036 | 0.55 ± 0.029 | 0.417 ± 0.0075 | 0.3 ± 0.013 |
| CCC(=O)OCC(=O)[C@@]1(OC(=O)CC)[C@H](C)C[C@H]2[C@H]3[C@H]([C@@H](O)C[C@@]21C)[C@@]1(C)C=CC(=O)C=C1C[C@H]3Cl [Alclometasone dipropionate] | 0.21 ± 0.0058 | 0.318 ± 0.028 | 0.277 ± 0.017 | 0.226 ± 0.07 | 0.127 ± 0.022 | 0.217 ± 0.065 | 0.209 ± 0.013 | 0.459 ± 0.032 | 0.198 ± 0.0033 | 0.215 ± 0.0041 | 0.492 ± 0.04 | 0.401 ± 0.0078 | 0.241 ± 0.04 |
